Out of some 330,000 compounds screened, about 940 (0.28%) were called active. Shown is part of a subset that was picked to be rich in actives. Values without a mark were called inactive. Cut-off read from the data, not from the text of the source: active = inhibition above about 12%; inactive = the rest.
Assay: reduced growth of AddAB-expressing E. coli cells – absorbance, AddAB inhibitor project, primary screen (AID 435030);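 note: 0% = vehicle wells of infected cells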
Settings: E. coli expressing H. pylori AddAB, at 11.9 µM, stronger effect = higher value

SMILES | inhibition
CC(Sc1nnc(Cc2ccc([N+](=O)[O-])cc2)o1)C(N)=O (centres undefined) | 2.62%
CC(=O)Oc1ccccc1C(=O)Nc1ncc([N+](=O)[O-])s1 | 13.3% (active)
O=C(NCCCN1CCCCCC1)C1CC(=O)N(C2CCCC2)C1 (centres undefined) | -0.68%
CC1=C(C(=O)OC2CCCCC2)C(c2cccnc2)n2ncnc2N1 (centres undefined) | 0%
COc1ccc(C2/C=C\CN(CC(C)C)CC(=O)N2Cc2ccc(F)cc2)cc1 (centres undefined) | 2.22%
COc1ccccc1NC(=O)C1=C(C)Nc2ncnn2C1c1ccc(C)o1 (centres undefined) | -0.48%
OCCNCCOc1ccc(Cl)c(Cl)c1 | 0.51%
O=C(N=C1SC2CS(=O)(=O)CC2N1c1cc(Cl)ccc1Cl)C1CC1 (centres undefined) | 1.12%
Cc1ccc(Cl)cc1NC(=S)N(CCN(C)C)Cc1cccs1 | 4.63%
C#CCSc1nnc(-c2sc3ccccc3c2Cl)o1 | 1.12%
CC1CCN(C(=O)Cn2cc(C(=O)c3ccco3)c3ccccc32)CC1 | 0.41%
Oc1c(Br)cccc1/C=N/Nc1c(F)c(F)c(F)c(F)c1F | 5.1%
COc1ccc(CNC(=O)C[C@H]2C[C@H](C(=O)N3CCOCC3)[C@@]3(C)c4[nH]c5cc(CCC(=O)N(C)C)ccc5c4CCN3C2=O)cc1OC | -1.37%
COc1ccc(Cl)cc1C(=O)OCC(=O)NCc1cccs1 | 0.75%
COc1ccc(CCN=C2SCC(=O)N2Cc2ccccc2)cc1OC | 1.52%
COc1cccc(/C=N/Nc2ncc(C(F)(F)F)cc2Cl)c1O | 12.5% (active)
CCN1/C(=C\c2ccc3ccccc3[n+]2CC)Sc2cc(C)ccc21 | 13.3% (active)
O=C(OCC(=O)c1cccs1)C1=COCCO1 | 3.94%
O=C(CNc1ccc(F)cc1F)NC(=O)NCc1ccco1 | -1.79%
Cc1ccc(SCc2c(C(=O)N/N=C/c3cccnc3)nnn2-c2nonc2N)cc1 | 3.86%
Cc1cc(C)n(-c2nnc(N3CCN(c4ccccc4)CC3)nn2)n1 | 1.11%
CCC(=C/c1sc2ccc3ccccc3c2[n+]1C)/C=C1\Sc2ccc3ccccc3c2N1C | 9.85%
O=C(Nc1ccc(Br)cn1)c1ccc([N+](=O)[O-])o1 | 97.7% (active)
COc1ccc(CNC(=O)CN(Cc2ccc(Cl)cc2)S(C)(=O)=O)cc1 | 3.57%

Source: PubChem BioAssay AID435030 (The Scripps Research Institute Molecular Screening Center, 2010)
